Consider seven compounds from PubChem BioAssay (EPA / NIEHS).

The target in assay [1] is Transcription factor E2F1 (Homo sapiens) (UniProt Q01094). As to the kind of experiment: ATG_E2F_CIS: Attagene CIS-FACTORIAL HepG2 Assay for human E2F Transcription Factor 1 (AID 2282935). Particulars: HepG2 Attagene cis-reporter, E2F reporter RNA transcripts; actives raise or lower the signal. In a few lines: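 Transient MRTU transfection of HepG2; 24 h compound exposure; RNA → oligo(dT) RT → PCR → FAM label → HpaI cut → CE fluorescence. Gain/loss of signal fit against DMSO.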

Assay [2] is described as follows: ATG_E_Box_CIS: Attagene CIS-FACTORIAL HepG2 Assay for human Enhancer Box (E-box) (AID 2282936). Particulars: HepG2 E-box cis-reporter transcription, actives raise or lower the signal. In a few lines: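 Transiently transfected HepG2, endogenous TF-driven reporters, 24 h dosing. Readout: RT-PCR plus capillary electrophoresis of fluorescent reporter fragments. Gain or loss of signal fitted bidirectionally against DMSO baseline.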

Assay [3] in a line: ATG_M_61_CIS: Attagene CIS-FACTORIAL HepG2 Assay for M61 Transcription Factor (Internal Marker) (AID 2282937). Particulars: HepG2 Attagene CIS-FACTORIAL M61 internal marker reporter; actives raise or lower the signal. In outline: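 Human liver HepG2, transient MRTU transfection (cis promoter elements), 24 h compound. Total RNA → oligo(dT) RT → PCR → FAM label → HpaI → CE. Internal background marker; bidirectional fitting, DMSO = baseline.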

The nature of assay [4]: ATG_EGR_CIS: Attagene CIS-FACTORIAL HepG2 Assay for human Early Growth Response 1 (EGR1) (AID 2282938). Particulars: HepG2 Attagene CIS-FACTORIAL EGR reporter mRNA; actives raise or lower the signal. In a few lines:
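Transient transfection of human HepG2 with multiple cis-regulated reporter units, chemical exposure 24 h, total RNA isolated. Reverse transcription, PCR, fluorescent labelling and capillary electrophoresis quantify reporter transcripts; activity fitted bidirectionally against DMSO.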

Assay [5] is described as follows: ATG_M_19_CIS: Attagene CIS-FACTORIAL HepG2 Assay for M19 Transcription Factor (Internal Marker) (AID 2282939). Particulars: HepG2 Attagene CIS-FACTORIAL M19 internal marker reporter; actives raise or lower the signal. In outline:
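HepG2, MRTU transient transfection, 24 h dosing. Total RNA → RT-PCR → 6-FAM primer extension → HpaI digest → CE fluorescence. Bidirectional curve fit, DMSO negative control.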

Assay [6] is described as follows: ATG_ERE_CIS: Attagene CIS-FACTORIAL HepG2 Assay for Estrogen Response Element (ERE) (AID 2282940). Conditions: HepG2 ERE cis-reporter, Attagene RNA transcript; actives raise or lower the signal. In outline:
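After a 24 h chemical treatment, RNA from reporter-transfected HepG2 cells is reverse-transcribed, PCR-amplified and fluorescently labelled. Fragments separated by capillary electrophoresis give reporter signal; DMSO serves as negative control.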

Assay [7] can be described thus: ATG_Ets_CIS: Attagene CIS-FACTORIAL HepG2 Assay for human Erythroblast Transformation Specific (ETS) (AID 2282941). Particulars: HepG2 ETS cis-reporter transcription, actives raise or lower the signal. In a few lines:
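RT-PCR/capillary electrophoresis fluorescence read-out of reporter mRNA; HepG2 transient multi-reporter transfection; 24 h compound exposure; gain or loss of signal fitted bidirectionally relative to DMSO.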

For assay [8], the target named is Hepatocyte nuclear factor 3-beta (Homo sapiens) (UniProt Q9Y261). As to the kind of experiment: ATG_FoxA2_CIS: Attagene CIS-FACTORIAL HepG2 Assay for human Forkhead box A2 (FOXA2) (AID 2282942). Particulars: HepG2 cis-reporter transcription factor activity, 24 h; actives raise or lower the signal. In outline:
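Transient MRTU transfection of HepG2 liver cells; 24 h treatment; total RNA → oligo(dT) RT → PCR → FAM primer extension → HpaI cut → CE. Bidirectional fit vs DMSO.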

Assay [9] can be described thus: ATG_FoxO_CIS: Attagene CIS-FACTORIAL HepG2 Assay for human Forkhead box O (FoxO) (AID 2282943). Conditions: HepG2 Attagene cis-reporter, FoxO element, mRNA; actives raise or lower the signal. In a few lines: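 HepG2 cells transiently transfected with cis-element-driven reporter units report endogenous FoxO activity. After 24 h chemical exposure, reporter mRNA quantified by RT-PCR, fluorescent labeling, HpaI digestion and capillary electrophoresis; bidirectional fit versus DMSO.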

A short description of assay [10]: ATG_GATA_CIS: Attagene CIS-FACTORIAL HepG2 Assay for human GATA Binding Protein (AID 2282944). Conditions: HepG2 GATA cis-element reporter, Attagene multiplex mRNA; actives raise or lower the signal. In a few lines: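 Cells: HepG2, transiently transfected with cis-regulated reporter transcription units. Exposure: 24 h. Detection: RT-PCR plus capillary electrophoresis of FAM-labeled fragments. Analysis: bidirectional, DMSO as baseline.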

Assay [11] is described as follows: ATG_GLI_CIS: Attagene CIS-FACTORIAL HepG2 Assay for human Zinc Finger Protein GLI1 (AID 2282945). Conditions: HepG2, Attagene cis-factorial reporter mRNA, GLI element; actives raise or lower the signal. In outline: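 Transiently transfected HepG2 cells report endogenous transcription factor activity via cis-element-driven reporter units. After 24 h compound exposure, reporter mRNA was measured by RT-PCR with capillary electrophoresis; bidirectional fitting against DMSO baseline.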

In assay [12] the target is Bile acid receptor (Homo sapiens) (UniProt Q96RI1). As to the kind of experiment: ATG_IR1_CIS: Attagene CIS-FACTORIAL HepG2 Assay for human Nuclear Receptor Subfamily 1 Group H Member 4 (NR1H4), IR1 submotif (AID 2282946). Particulars: IR1 reporter transcription, actives raise or lower the signal. In a few lines: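 Fluorescence of capillary-separated, HpaI-digested RT-PCR reporter products gave IR1-element mRNA induction in HepG2 cells 24 h after dosing. Endogenous transcription factors drove the cis-regulated reporters; activity was fitted bidirectionally against DMSO.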

Assay [13] can be described thus: ATG_GRE_CIS: Attagene CIS-FACTORIAL HepG2 Assay for human Glucocorticoid Response Elements (GRE) (AID 2282947). Particulars: HepG2 GRE cis-reporter, Attagene multiplex mRNA; actives raise or lower the signal. In outline:
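Read-out: fluorescent reporter-transcript fragments separated by capillary electrophoresis after RT-PCR. Transiently transfected HepG2 cells carrying cis-element-driven reporter units were dosed for 24 h; gain or loss of signal fitted against DMSO control.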

A short description of assay [14]: ATG_ISRE_CIS: Attagene CIS-FACTORIAL HepG2 Assay for human Interferon Regulatory Factor 1 (IRF1) binding to an Interferon-Stimulated Response Element (ISRE) (AID 2282948). Conditions: HepG2 ISRE cis-reporter (Attagene), mRNA transcription readout; actives raise or lower the signal. In outline:
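Read-out: fluorescent RT-PCR products resolved by capillary electrophoresis, reporting endogenous transcription factor activity via ISRE-driven reporter mRNA in transfected HepG2 cells dosed for 24 h; gain or loss fitted relative to DMSO.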

Assay [15] can be described thus: ATG_M_32_CIS: Attagene CIS-FACTORIAL HepG2 Assay for M32 Transcription Factor (Internal Marker) (AID 2282949).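 Further: background control marker of the multiplexed CIS panel rather than a real target.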 Conditions: HepG2 Attagene cis-factorial M32 reporter, mRNA; actives raise or lower the signal. In outline: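 Using DMSO as baseline, bidirectional curve fits were applied to reporter mRNA signals. These came from transiently transfected HepG2 cells exposed for 24 h, with RNA analysed by RT-PCR, FAM primer extension, HpaI digestion and CE.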

Assay [16] in a line: ATG_M_06_CIS: Attagene CIS-FACTORIAL HepG2 Assay for M06 Transcription Factor (Internal Marker) (AID 2282950). Conditions: HepG2 Attagene CIS-FACTORIAL M06 internal marker reporter; actives raise or lower the signal. In a few lines:
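Measured 24 h post-dosing in transiently transfected HepG2 cells, this internal-marker endpoint reports reporter mRNA via RT-PCR with fluorescent primer extension and capillary electrophoresis. DMSO served as negative control and baseline for bidirectional fitting.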

The target in assay [17] is Hepatocyte nuclear factor 6 (Homo sapiens) (UniProt Q9UBC0). As to the kind of experiment: ATG_HNF6_CIS: Attagene CIS-FACTORIAL HepG2 Assay for human Hepatocyte Nuclear Factor 6 (HNF6) (AID 2282952). Conditions: HepG2 Attagene cis-factorial HNF6 reporter transcription; actives raise or lower the signal. In a few lines:
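Readout: fluorescent reporter-transcript fragments resolved by capillary electrophoresis after RT-PCR, reflecting endogenous factor activity in transfected HepG2. Exposure 24 h. Gain or loss of signal fitted bidirectionally against DMSO.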

The target in assay [18] is Heat shock factor protein 1 (Homo sapiens) (UniProt Q00613). As to the kind of experiment: ATG_HSE_CIS: Attagene CIS-FACTORIAL HepG2 Assay for human Heat Shock Transcription Factor 1 (HSE) (AID 2282953). Particulars: HepG2 HSE cis-reporter, Attagene RNA transcription; actives raise or lower the signal. In outline:
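Reporter mRNA induction in HepG2 is measured 24 h after dosing, using transiently transfected multiplexed cis-regulated reporter units. Signal comes from capillary electrophoresis of labelled RT-PCR products, with DMSO as negative control.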

Assay [19] is described as follows: ATG_MRE_CIS: Attagene CIS-FACTORIAL HepG2 Assay for human Metal Responsive Element (MRE) (AID 2282954). Particulars: HepG2 MRE cis-reporter transcription, Attagene multiplex; actives raise or lower the signal. In a few lines:
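RT-PCR/capillary electrophoresis readout of reporter mRNA, 24 h post-dosing, in HepG2 cells transfected with multiplexed cis-regulated reporter constructs. Gain or loss of signal fitted bidirectionally against DMSO baseline.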

Assay [20] has as its target Hypoxia-inducible factor 1-alpha (Homo sapiens) (UniProt Q16665). In words: ATG_HIF1a_CIS: Attagene CIS-FACTORIAL HepG2 Assay for human Hypoxia Inducible Factor 1 (HIF1A) (AID 2282951). Particulars: HepG2 Attagene cis-factorial HIF1a reporter transcription; actives raise or lower the signal. In a few lines: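 Transient MRTU transfection of human HepG2 liver cells, 24 h compound treatment, then total RNA isolation, oligo(dT) reverse transcription, PCR amplification, fluorescent labelling and capillary electrophoresis of reporter fragments. Gain or loss relative to DMSO.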

Structures are written as SMILES. Calls of active or inactive are those of the source. How the source made its calls: active means hit-call score of the fitted dose curve at least 0.9, where 1 is the maximum; inactive means score below 0.9.

Heat shock factor protein 1 (Homo sapiens), sequence (Q00613 whole entry, looked up): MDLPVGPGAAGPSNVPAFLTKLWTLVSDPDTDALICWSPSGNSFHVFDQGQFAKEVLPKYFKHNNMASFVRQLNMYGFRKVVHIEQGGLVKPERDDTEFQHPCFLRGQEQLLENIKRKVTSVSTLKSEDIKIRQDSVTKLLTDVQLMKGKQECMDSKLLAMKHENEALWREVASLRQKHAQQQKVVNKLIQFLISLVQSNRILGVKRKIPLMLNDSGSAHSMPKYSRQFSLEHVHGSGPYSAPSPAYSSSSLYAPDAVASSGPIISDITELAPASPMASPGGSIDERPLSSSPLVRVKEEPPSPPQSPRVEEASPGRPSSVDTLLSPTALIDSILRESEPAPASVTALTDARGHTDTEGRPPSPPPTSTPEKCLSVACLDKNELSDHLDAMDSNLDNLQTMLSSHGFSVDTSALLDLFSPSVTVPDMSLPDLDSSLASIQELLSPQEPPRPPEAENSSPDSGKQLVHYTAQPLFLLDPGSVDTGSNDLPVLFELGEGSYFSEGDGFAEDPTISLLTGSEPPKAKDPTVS
Hypoxia-inducible factor 1-alpha (Homo sapiens), sequence (Q16665 whole entry, looked up, the tested form may be a part): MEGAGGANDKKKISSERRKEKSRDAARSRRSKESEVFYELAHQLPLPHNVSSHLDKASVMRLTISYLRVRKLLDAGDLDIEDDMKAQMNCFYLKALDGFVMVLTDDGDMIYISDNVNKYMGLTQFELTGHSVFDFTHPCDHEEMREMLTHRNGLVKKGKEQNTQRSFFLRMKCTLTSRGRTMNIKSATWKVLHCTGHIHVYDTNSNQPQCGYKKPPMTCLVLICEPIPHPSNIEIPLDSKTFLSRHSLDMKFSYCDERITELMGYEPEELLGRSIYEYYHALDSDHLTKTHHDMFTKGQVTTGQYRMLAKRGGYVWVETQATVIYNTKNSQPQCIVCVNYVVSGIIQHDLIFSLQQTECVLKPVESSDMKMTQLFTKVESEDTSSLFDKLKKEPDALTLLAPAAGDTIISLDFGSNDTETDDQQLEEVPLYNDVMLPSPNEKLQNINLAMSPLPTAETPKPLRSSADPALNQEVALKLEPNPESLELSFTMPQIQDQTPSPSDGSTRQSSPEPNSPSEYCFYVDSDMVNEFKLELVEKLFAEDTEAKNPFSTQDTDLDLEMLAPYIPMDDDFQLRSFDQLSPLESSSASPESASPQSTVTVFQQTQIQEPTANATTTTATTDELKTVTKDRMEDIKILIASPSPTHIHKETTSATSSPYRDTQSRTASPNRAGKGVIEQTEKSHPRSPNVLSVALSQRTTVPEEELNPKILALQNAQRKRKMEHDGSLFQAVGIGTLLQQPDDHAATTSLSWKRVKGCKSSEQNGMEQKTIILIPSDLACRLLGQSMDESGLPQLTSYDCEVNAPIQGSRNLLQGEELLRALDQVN
Hepatocyte nuclear factor 3-beta (Homo sapiens), sequence (Q9Y261 whole entry, looked up): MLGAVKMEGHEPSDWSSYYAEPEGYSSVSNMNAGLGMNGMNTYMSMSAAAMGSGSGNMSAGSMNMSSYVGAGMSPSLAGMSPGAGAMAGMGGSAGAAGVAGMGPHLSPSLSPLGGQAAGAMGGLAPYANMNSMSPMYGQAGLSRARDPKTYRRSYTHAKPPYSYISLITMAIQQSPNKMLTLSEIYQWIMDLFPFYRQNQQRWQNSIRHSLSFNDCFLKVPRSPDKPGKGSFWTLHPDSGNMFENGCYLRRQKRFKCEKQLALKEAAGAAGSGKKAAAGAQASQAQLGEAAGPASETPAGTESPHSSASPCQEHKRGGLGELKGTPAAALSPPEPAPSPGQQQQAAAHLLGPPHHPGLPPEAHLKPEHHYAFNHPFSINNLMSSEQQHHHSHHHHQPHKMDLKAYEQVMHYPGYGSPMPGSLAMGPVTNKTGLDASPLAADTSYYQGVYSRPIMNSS
Transcription factor E2F1 (Homo sapiens), sequence (Q01094 whole entry, looked up): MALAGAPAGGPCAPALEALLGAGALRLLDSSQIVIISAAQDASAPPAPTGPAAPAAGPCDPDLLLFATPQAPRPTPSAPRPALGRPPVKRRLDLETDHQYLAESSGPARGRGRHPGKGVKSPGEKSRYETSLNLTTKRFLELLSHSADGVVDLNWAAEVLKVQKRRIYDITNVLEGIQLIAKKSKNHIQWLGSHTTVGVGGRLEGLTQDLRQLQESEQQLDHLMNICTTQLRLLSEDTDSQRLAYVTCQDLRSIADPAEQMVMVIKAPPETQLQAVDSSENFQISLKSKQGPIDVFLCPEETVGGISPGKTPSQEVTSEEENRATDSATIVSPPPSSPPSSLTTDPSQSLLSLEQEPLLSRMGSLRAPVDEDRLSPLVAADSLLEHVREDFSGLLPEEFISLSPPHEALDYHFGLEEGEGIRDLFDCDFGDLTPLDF
Hepatocyte nuclear factor 6 (Homo sapiens), sequence (Q9UBC0 whole entry, looked up, the tested form may be a part): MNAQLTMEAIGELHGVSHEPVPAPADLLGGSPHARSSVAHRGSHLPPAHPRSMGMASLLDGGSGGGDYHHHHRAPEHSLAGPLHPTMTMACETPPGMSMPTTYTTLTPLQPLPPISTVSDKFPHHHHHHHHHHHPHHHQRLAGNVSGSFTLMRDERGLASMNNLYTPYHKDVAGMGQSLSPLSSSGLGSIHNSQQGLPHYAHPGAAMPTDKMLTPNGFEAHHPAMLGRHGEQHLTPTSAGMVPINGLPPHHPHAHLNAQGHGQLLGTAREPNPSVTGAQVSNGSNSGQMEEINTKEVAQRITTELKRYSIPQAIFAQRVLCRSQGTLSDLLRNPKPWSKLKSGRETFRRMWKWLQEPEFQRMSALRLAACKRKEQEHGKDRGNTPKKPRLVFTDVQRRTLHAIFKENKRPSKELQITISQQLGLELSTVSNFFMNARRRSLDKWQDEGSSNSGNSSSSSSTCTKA
Bile acid receptor (Homo sapiens), sequence (Q96RI1 whole entry, looked up): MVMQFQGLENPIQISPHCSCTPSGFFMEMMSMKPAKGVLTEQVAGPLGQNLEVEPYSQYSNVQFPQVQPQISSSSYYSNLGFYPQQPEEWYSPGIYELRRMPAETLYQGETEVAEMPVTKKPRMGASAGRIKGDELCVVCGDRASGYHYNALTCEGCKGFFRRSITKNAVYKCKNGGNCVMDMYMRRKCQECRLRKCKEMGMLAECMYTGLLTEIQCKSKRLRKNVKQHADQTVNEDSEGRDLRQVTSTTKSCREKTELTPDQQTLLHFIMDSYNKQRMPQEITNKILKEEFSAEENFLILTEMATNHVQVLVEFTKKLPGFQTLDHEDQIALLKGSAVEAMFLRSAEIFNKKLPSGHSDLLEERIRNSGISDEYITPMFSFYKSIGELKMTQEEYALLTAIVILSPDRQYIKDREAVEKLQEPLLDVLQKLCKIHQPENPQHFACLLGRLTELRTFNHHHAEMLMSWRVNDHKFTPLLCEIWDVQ

One may read the AC50 as the concentration at which the activity in the assay is half-maximal. As for `COc1ccc(C(=O)/C(Br)=C\C(=O)O)cc1`, the compound was classed as inactive in assay [1], in [2], in [3], in assay [5], in [6] and in [7]. Moreover, the compound was classed as inactive in [8], in assay [9], in assay [10], in assay [11], in assay [12] and in assay [13]. Moreover, the outcome in assay [15], in [16] and in assay [17] was inactive. Moreover, the AC50 in assay [4] is 68 µM (active); in assay [14], 57.2 µM (active); in [18] it was 174 µM (active); in assay [19], 55.5 µM (active).

In the case of `O=C(Cl)c1c(Cl)c(Cl)c(C(=O)Cl)c(Cl)c1Cl`, the result in assay [1], in assay [2], in assay [3], in assay [4], in [5] and in [6] was inactive. Moreover, the result in assay [7], in [8], in assay [9], in [10], in [11] and in assay [12] was inactive. Also, the call in [13], in assay [14], in assay [16], in assay [20], in assay [17] and in assay [18] was inactive. Besides, the compound was classed as inactive in [19].

As for `CCOC(=O)C1=NN(c2ccc(Cl)cc2Cl)C(C)(C(=O)OCC)C1` (stereo unspecified), the compound was classed as inactive in assay [1], in [2], in [3], in assay [4], in [5] and in assay [6]. Also, the result in assay [7], in assay [8], in assay [9], in assay [10], in assay [11] and in [12] was inactive. For the same compound, the compound was classed as inactive in assay [13], in [14], in assay [15], in assay [16], in assay [20] and in assay [17]. The AC50 in [19] was 66.8 µM (active).

On to `CC1=CP(=O)(c2ccccc2)CC1` (stereo unspecified), for which the compound was classed as inactive in assay [1], in assay [2], in [3], in assay [4], in [5] and in [6]. Also, the compound was classed as inactive in assay [7], in assay [8], in assay [9], in [10], in assay [11] and in [12]. Further, the compound was classed as inactive in [13], in assay [14], in [15], in [16], in assay [20] and in assay [17]. In addition, the result in assay [18] and in assay [19] was inactive.

For the compound `COc1nccnc1CC(C)C`, the compound was called inactive in [1], in [2], in assay [3], in assay [4], in assay [5] and in assay [6]. The compound was called inactive in assay [7], in assay [8], in [9], in [10], in assay [11] and in assay [12]. In addition, the compound was classed as inactive in [13], in assay [14], in assay [15], in assay [16], in assay [20] and in assay [17]. Further, the compound was called inactive in [18] and in assay [19].

Consider `CCc1occc(=O)c1O`, for which the call in assay [1], in assay [2], in [3], in assay [4], in assay [5] and in assay [6] was inactive. Also, the call in [7], in assay [8], in assay [9], in [10], in assay [11] and in [12] was inactive. The outcome in [13], in [14], in assay [15], in [16], in assay [20] and in [17] was inactive. Also, the call in assay [18] and in assay [19] was inactive.

For `Cc1cc(C)n(CO)n1`, the call in assay [1], in [2], in [3], in [4], in [5] and in [6] was inactive. The compound was classed as inactive in [7], in assay [8], in [9], in [10], in assay [11] and in [12]. The call in assay [13], in assay [14], in [15], in [16], in assay [20] and in assay [17] was inactive. Moreover, the compound was classed as inactive in assay [19].
